Measured values taken from PubChem BioAssay.
Where “and” joins values, the source holds several entries; their conditions need not be identical. Equal values may be shown once. Records with an inconclusive call do not appear. Calls of active or inactive are those of the source.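 Rule for the calls, unless noted: active = inhibition above 54%, about 3 SD of non-fluorescent compounds; inactive = the rest.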

Assays:
[1] = yeast TOR pathway RPL19A-GFP modulators, primary screen, cell-based, S. cerevisiae, multiplex flow cytometry (AID 1862; in the data active = percent of DMSO control GFP below about 86%;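 note: lower values mimic rapamycin by blocking the RPL19A rise seen in DMSO cells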); conditions: S. cerevisiae RPL19A-GFP strain, flow cytometry fluorescence, 3 h; at 10 µM; stronger effect = lower value
[2] = modulators of MEP2-GFP levels in yeast, primary screen, S. cerevisiae, multiplex flow cytometry (AID 1867;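 active = GFP response, as percent of the DMSO control, above the screen-wide mean plus 3 SD, about 139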;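 note: median GFP channel fluorescence of barcode-gated MEP2-GFP cells measured by flow cytometry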); conditions: S. cerevisiae MEP2-GFP strain, 3 h, at 10 µM, stronger effect = higher value, 100% means same as DMSO wells
[3] = modulators of CIT2-GFP expression in yeast, primary screen, S. cerevisiae, GFP fusion, multiplex flow cytometry (AID 1870;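 active = percent response above a set limit, the screen-wide mean plus 3 SD, cut at about 130% in these data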;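 note: barcoded CIT2-GFP strain pooled with four other GFP strains with rapamycin as positive control; median GFP fluorescence per well over plate mean of DMSO wells so 100% = DMSO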); conditions: 3 h, at 10 µM, stronger effect = higher value
[4] = modulators of LAP4-GFP expression in yeast, primary screen, S. cerevisiae, multiplex flow cytometry (AID 1873;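 active = GFP signal, as percent of the solvent control, above the screen mean plus 3 SD, about 149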); conditions: 3 h, at 10 µM, stronger effect = higher value
[5] = modulators of AGP1-GFP expression in yeast TOR pathway, primary screen, cell-based, multiplex flow cytometry, S. cerevisiae (AID 1887;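 active = GFP signal above the screen-wide mean plus 3 SD, that is over about 124.5% of the solvent control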;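 note: AGP1-GFP fusion strain of S. cerevisiae within a five-strain barcoded multiplex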); conditions: 3 h, at 10 µM, stronger effect = higher value
[6] = inhibitors of CD8+ T cell-vesicle binding, pilot screen, LFA-1/ICAM-1 modulator project, MLPCN validation set, flow cytometry (AID 2523;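 active = response below a set limit, under 55% cells CD8-positive and vesicle-bound, and CD8 cells' 90th-percentile brightness under 279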;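 for vesicle binding response: mean PE anti-B7-1 fluorescence of CD8+ cells relative to row control; 100% = QL9-loaded vesicles with DMSO vehicle in the same plate row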); conditions: 2C mouse CD8+ T cells, at 7 µM, stronger effect = lower value; double positive events: measured here: CD8+/vesicle+ event percentage
[7] = target: Integrin beta-1 (Homo sapiens) + Integrin alpha-4 (Homo sapiens) (UniProt P13612+P05556); assay: inhibition of HUTS-21 binding to VLA-4, pilot screen, VLA-4 allosteric modulator project, U937 cells, HUTS-21 mAb, flow cytometry, validation set (AID 2674;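 active = inhibition above 50%, about 3 SD of the validation set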;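 note: antibody binding induced by the VLA-4 ligand LDV present at three times its Kd; 0% = LDV ligand with antibody and no compound and 100% = antibody without LDV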); conditions: HUTS-21 LIBS mAb binding, at 6.7 µM, stronger effect = higher value, binding induced by LDV ligand
Integrin beta-1 (Homo sapiens) + Integrin alpha-4 (Homo sapiens), sequence (P05556 whole entry, looked up): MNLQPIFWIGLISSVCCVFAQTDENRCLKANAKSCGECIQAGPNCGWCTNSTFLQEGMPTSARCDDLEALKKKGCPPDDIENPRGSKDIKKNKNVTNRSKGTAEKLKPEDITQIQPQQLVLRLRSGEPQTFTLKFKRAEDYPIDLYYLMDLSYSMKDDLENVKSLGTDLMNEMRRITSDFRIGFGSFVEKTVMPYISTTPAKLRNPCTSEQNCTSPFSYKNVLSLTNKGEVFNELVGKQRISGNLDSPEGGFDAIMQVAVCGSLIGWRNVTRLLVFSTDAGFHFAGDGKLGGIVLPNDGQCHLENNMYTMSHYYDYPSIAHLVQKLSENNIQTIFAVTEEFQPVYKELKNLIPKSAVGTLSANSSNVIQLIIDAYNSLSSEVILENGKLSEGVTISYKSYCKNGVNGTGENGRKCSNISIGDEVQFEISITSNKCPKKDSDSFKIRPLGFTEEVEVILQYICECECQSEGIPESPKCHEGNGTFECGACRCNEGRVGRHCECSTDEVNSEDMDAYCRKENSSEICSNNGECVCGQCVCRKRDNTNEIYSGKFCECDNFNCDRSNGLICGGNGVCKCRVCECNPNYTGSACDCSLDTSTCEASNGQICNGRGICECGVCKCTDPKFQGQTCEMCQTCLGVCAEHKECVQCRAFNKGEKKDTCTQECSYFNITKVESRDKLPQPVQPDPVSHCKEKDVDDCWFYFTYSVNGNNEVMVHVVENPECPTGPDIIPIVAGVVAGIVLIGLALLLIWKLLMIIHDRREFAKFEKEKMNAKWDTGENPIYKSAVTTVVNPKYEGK
Integrin beta-1 (Homo sapiens) + Integrin alpha-4 (Homo sapiens), sequence (P13612 whole entry, looked up): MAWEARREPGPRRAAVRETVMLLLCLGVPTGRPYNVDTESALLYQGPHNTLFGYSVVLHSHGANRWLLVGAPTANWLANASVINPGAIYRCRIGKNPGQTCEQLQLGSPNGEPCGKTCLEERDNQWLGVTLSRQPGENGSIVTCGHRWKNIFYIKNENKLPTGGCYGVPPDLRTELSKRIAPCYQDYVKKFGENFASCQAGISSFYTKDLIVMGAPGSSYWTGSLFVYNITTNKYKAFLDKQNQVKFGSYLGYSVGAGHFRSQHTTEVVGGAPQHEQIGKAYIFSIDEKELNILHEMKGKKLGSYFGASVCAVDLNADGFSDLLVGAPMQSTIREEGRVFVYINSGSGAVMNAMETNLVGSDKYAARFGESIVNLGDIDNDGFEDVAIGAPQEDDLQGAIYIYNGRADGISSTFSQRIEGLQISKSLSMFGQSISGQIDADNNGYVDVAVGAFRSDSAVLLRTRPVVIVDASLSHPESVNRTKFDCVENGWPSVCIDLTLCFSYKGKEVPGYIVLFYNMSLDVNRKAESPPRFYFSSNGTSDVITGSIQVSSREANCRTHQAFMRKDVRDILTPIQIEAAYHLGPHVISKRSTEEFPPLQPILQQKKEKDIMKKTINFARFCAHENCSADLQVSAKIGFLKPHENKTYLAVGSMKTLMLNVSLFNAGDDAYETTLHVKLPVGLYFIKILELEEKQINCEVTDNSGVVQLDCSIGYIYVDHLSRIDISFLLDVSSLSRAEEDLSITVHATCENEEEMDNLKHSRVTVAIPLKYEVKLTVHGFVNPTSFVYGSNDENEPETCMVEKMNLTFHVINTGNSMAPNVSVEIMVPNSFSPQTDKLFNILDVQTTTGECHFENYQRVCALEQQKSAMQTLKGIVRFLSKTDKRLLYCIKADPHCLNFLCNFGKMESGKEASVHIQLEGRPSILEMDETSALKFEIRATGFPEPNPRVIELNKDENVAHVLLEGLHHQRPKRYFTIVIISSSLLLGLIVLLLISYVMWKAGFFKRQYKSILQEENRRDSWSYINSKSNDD

[8] = superoxide lowering in aged yeast cells, pilot screen, validation compound set (AID 2706;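 active = superoxide response below 65% of plate, a cut near 3 SD across the whole screen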;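 note: yeast exposed to compound for one week at 30 degrees C before staining; 100% = mean of all compound wells on the same plate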); conditions: S. cerevisiae aging, superoxide DHE fluorescence; at 10 µM; stronger effect = lower value
[9] = target: Beta-adrenergic receptor kinase 1 (Homo sapiens) (UniProt P25098); assay: GRK2 binders displacing RNA aptamer, biochemical, validation, human GRK2, bead flow cytometry (AID 488806;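 active = aptamer binding inhibition above 30%, about 3 SD of noise from non-fluorescent compounds; inactive = inhibition at or below 30%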); conditions: bead-bound GRK2, FAM-aptamer displacement, at 10 µM, stronger effect = higher value
Beta-adrenergic receptor kinase 1 (Homo sapiens), sequence (P25098 whole entry, looked up): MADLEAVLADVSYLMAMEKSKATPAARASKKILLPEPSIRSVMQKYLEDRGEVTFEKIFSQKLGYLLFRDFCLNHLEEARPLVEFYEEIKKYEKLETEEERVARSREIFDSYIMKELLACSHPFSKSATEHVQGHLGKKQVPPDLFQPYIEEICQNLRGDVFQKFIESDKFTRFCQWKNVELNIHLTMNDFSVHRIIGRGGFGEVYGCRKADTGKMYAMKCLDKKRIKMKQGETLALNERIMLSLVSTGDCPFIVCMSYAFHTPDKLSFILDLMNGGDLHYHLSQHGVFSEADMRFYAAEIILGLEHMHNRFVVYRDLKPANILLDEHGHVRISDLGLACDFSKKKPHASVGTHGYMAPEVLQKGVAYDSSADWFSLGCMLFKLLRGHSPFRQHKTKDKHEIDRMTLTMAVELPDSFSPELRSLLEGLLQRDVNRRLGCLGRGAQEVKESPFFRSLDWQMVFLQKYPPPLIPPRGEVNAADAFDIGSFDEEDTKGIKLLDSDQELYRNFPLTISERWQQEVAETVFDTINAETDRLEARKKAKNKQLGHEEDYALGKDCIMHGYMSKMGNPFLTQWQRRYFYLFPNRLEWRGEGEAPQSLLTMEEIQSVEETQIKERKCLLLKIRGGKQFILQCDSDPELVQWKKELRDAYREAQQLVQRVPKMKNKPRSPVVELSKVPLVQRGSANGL

[10] = target: Beta-2 adrenergic receptor (Homo sapiens) (UniProt P07550); assay: beta2AR agonists driving receptor internalization, pilot screen, cell-based, FAP fluorogen, flow cytometry, validation set (AID 504459;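 active = percent response above 42, roughly 3 SD of non-fluorescent test compounds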;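 note: agonist-driven loss of surface beta2AR via internalization measured by FAP dye flow cytometry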); conditions: Am2.2-beta2AR cells, FAP surface receptor flow cytometry; at 10 µM; stronger effect = higher value
Beta-2 adrenergic receptor (Homo sapiens), sequence (P07550 whole entry, looked up, the tested form may be a part): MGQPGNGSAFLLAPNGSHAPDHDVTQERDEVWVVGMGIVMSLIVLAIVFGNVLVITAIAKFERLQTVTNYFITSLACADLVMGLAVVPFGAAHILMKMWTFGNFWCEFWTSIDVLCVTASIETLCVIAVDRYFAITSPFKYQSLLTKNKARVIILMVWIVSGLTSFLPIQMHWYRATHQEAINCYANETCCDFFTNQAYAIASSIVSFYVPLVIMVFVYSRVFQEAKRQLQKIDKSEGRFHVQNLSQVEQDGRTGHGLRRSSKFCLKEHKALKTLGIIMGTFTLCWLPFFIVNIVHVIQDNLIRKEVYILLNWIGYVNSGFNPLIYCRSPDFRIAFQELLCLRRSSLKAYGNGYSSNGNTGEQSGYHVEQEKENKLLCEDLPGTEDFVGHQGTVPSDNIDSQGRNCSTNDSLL

[11] = target: AP-2 complex subunit beta (Homo sapiens) (UniProt P63010); assay: inhibitors of arrestin peptide binding to AP2, pilot screen, biochemical, validation set, GST-AP2 beads, flow cytometry (AID 504541); conditions: FITC arrestin peptide, at 10 µM, stronger effect = higher value, AP2 beta2 appendage fragment, R879A mutant;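 note: AP2 carries R879A mutation and is captured from E. coli lysate; bead-bound FITC arrestin peptide fluorescence measuring arrestin peptide binding to AP2; 0% = DMSO wells and 100% = excess unlabeled arrestin peptide control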
AP-2 complex subunit beta (Homo sapiens), sequence (P63010 whole entry, looked up, the tested form may be a part, one chain of several): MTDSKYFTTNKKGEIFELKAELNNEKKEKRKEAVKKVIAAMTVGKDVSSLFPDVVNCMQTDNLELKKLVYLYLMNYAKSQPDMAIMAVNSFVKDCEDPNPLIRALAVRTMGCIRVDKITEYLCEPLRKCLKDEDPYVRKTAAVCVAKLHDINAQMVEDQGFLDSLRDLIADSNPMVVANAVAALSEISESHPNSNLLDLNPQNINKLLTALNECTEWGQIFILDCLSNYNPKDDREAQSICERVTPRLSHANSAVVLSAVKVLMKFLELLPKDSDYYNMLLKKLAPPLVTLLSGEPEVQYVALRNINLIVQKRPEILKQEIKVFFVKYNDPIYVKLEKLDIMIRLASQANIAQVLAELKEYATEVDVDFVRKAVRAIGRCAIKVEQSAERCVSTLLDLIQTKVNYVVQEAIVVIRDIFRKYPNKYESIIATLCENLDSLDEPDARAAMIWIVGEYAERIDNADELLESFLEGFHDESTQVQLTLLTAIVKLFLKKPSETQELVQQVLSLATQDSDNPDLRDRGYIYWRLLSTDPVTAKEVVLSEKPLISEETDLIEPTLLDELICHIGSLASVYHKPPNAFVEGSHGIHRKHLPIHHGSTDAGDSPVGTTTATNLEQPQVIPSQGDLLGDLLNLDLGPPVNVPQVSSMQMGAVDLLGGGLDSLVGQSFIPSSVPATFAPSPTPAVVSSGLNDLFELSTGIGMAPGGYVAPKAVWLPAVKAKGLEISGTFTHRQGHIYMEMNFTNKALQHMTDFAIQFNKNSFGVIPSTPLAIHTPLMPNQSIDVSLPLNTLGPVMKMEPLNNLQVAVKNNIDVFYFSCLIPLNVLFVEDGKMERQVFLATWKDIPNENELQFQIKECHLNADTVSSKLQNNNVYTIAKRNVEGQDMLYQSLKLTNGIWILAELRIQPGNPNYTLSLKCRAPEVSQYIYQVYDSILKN

[12] = yeast V-ATPase proton transport modulators, S. cerevisiae, pHLuorin, HTS validation (AID 504600; in the data active = response above about 15%;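 note: plate controls were DMSO for no effect and reference compound for full effect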); conditions: S. cerevisiae pHLuorin cytosolic pH, at 10 µM, stronger effect = higher value
[13] = system: anti-desmoglein-3 scFv antibody binding to human DSG3; assay: inhibitors of anti-DSG3 scFv binding to DSG3, pilot screen, biochemical, validation compound set, bead-based, flow cytometry (AID 588368;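 active = binding below the plate cutoff, the plate median minus 3 SD, with a reading above zero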;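 note: signal is the median channel fluorescence of bead-bound GFP antibody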); conditions: Protein G beads, DSG3-Fc, scFv-GFP binding, at 10 µM, stronger effect = lower value
[14] = inhibitors of fungal efflux pumps CDR1, CDR2, MDR1, pilot screen, validation compound set, multiplex, phenotypic (AID 588506;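 active = efflux inhibition above 0.42, the validation set average plus 4 SD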;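 note: Nile Red retained in cells so higher fluorescence means more efflux inhibition; 0 = negative control wells and 1 = enniatin B 25 µM full block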); conditions: S. cerevisiae pump-expressing triplex, Nile Red efflux flow cytometry; at 10 µM; stronger effect = higher value; the pumps come from Candida albicans
[15] = target: ATP-binding cassette sub-family B member 6 (Homo sapiens) (UniProt Q9NP58); assay: ABCB6 transporter inhibitors, pilot screen, K562-ABCB6 cells, flow cytometry, validation set (AID 588550;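 active = inhibition above the screen-wide mean plus 3 SD, about 51%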;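 note: 0% = DMSO wells and 100% = benzethonium chloride 70 µM positive control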); conditions: K562-ABCB6 porphyrin accumulation, 1 h, at 10 µM, stronger effect = higher value
ATP-binding cassette sub-family B member 6 (Homo sapiens), sequence (Q9NP58 whole entry, looked up): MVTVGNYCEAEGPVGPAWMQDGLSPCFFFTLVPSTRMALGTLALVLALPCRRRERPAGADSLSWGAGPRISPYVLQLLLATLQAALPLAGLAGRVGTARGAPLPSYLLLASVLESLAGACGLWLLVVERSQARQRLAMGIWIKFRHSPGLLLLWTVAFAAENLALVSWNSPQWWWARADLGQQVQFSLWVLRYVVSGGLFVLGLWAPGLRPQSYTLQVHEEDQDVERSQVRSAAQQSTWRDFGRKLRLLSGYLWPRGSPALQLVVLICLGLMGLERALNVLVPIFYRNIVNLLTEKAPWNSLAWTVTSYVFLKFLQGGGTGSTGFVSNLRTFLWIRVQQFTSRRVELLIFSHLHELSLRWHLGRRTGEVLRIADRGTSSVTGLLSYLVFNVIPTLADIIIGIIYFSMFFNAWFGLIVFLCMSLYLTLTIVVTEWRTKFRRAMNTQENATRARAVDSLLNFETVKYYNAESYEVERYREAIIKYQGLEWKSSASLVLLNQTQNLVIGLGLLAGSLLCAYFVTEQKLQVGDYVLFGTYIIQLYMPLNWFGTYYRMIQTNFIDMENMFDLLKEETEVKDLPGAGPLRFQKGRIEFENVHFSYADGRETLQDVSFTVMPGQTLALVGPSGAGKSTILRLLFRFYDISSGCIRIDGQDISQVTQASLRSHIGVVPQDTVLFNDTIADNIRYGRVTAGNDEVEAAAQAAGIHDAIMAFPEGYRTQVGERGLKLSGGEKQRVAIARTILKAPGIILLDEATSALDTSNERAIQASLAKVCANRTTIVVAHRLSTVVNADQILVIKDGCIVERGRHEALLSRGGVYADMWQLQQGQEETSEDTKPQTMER

[16] = promoters of myeloid differentiation in arrested cells, primary screen, cell-based, GFP/MAC1 double positive, flow cytometry, validation set (AID 588685;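 active = differentiation response of at least 50%, scaled between solvent and reference control, from cells with both markers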;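 note: compound exposure lasts four days before antibody staining and flow analysis; 0% = DMSO wells and 100% = 5 µM fulvestrant positive control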); conditions: ER-HoxA9 marrow cells, stronger effect = higher value, normalized: vehicle 0, fulvestrant 100

CC(C)OC(=O)CC12CN3CN(C1)CC(CC(=O)OC(C)C)(C3)C2=O
60.5%: double positive events [6]
inactive: percent of DMSO control GFP [1] 99.5% | GFP response vs DMSO [2] 115% | percent response of DMSO control [3] 90.1% | GFP response vs DMSO [4] 119% | GFP response, % of DMSO [5] 105% | vesicle binding response [6] 179% | inhibition [7] -0.43% | superoxide response (% of plate) [8] 92.3% | aptamer binding inhibition [9] 1% | response [10] -2.44% | inhibition [11] 11.2% | response [12] -2% | binding (% of control) [13] 103% | efflux inhibition (fraction of control) [14] 0.12 | inhibition [15] 11% | differentiation response [16] 39.2%

CCCC(CCC)C(=O)OC1C[C@H]2CC[C@@H](C1)[N+]2(C)C (stereo partly drawn)
inactive: percent of DMSO control GFP [1] 95.2% | GFP response vs DMSO [2] 132% | percent response of DMSO control [3] 93.9% | GFP response vs DMSO [4] 80.9% | GFP response, % of DMSO [5] 94.9% | vesicle binding response [6] 155% | inhibition [7] 14.2% | superoxide response (% of plate) [8] 108% | aptamer binding inhibition [9] 7% | response [10] -2.34% | inhibition [11] -1.17% | response [12] 0.47% | binding (% of control) [13] 101% | efflux inhibition (fraction of control) [14] 0.27 | inhibition [15] 9% | differentiation response [16] 3.28%
59.5%: double positive events [6]

O=C(/C=C/c1ccccc1)NC(=O)c1ccccc1O
inactive: percent of DMSO control GFP [1] 106% | GFP response vs DMSO [2] 104% | percent response of DMSO control [3] 104% | GFP response vs DMSO [4] 121% | GFP response, % of DMSO [5] 94.2% | vesicle binding response [6] 128% | inhibition [7] 4.27% | superoxide response (% of plate) [8] 111% | aptamer binding inhibition [9] -4% | response [10] 5.9% | inhibition [11] 15.2% | response [12] -7.97% | binding (% of control) [13] 102% | efflux inhibition (fraction of control) [14] 0.07 | inhibition [15] 0% | differentiation response [16] -10.4%
59.9%: double positive events [6]

O=C(N1CCCCC1)C1(c2ccccc2)CCOCC1
57.5%: double positive events [6]
inactive: percent of DMSO control GFP [1] 99.3% | GFP response vs DMSO [2] 103% | percent response of DMSO control [3] 92% | GFP response vs DMSO [4] 129% | GFP response, % of DMSO [5] 103% | vesicle binding response [6] 213% | inhibition [7] -3.16% | superoxide response (% of plate) [8] 92.5% | aptamer binding inhibition [9] 1% | response [10] -7.86% | inhibition [11] 7.05% | response [12] 0.45% | binding (% of control) [13] 104% | efflux inhibition (fraction of control) [14] -0.17 | inhibition [15] 5% | differentiation response [16] -24.8%

CC1(C)O[C@@H]2C[C@H]3[C@@H]4C[C@H](F)C5=CC(=O)CC[C@]5(C)[C@H]4[C@@H](O)C[C@]3(C)[C@]2(C(=O)CO)O1
active: aptamer binding inhibition [9] 37%
63.8%: double positive events [6]
inactive: percent of DMSO control GFP [1] 97.9% | GFP response vs DMSO [2] 95.6% | percent response of DMSO control [3] 89.3% | GFP response vs DMSO [4] 91.5% | GFP response, % of DMSO [5] 92.4% | vesicle binding response [6] 128% | inhibition [7] -2.43% | superoxide response (% of plate) [8] 88.9% | response [10] 19% | inhibition [11] -4.49% | response [12] -2% | binding (% of control) [13] 106% | efflux inhibition (fraction of control) [14] 0.25 | inhibition [15] 12% | differentiation response [16] 34.9%

Cc1ccc(N(CC2=NCCN2)c2cccc(O)c2)cc1
48.5% and 66.6% and 52.4%: double positive events [6]
inactive: percent of DMSO control GFP [1] 107% and 88.9% and 106% | GFP response vs DMSO [2] 107% and 126% and 96.9% | percent response of DMSO control [3] 112% and 107% and 114% | GFP response vs DMSO [4] 105% and 80.3% and 113% | GFP response, % of DMSO [5] 105% and 95.6% and 106% | vesicle binding response [6] 164% and 159% and 183% | inhibition [7] -12.4% and 6.46% and 1.62% | superoxide response (% of plate) [8] 94.9% and 91.2% and 102% | aptamer binding inhibition [9] -2% and 0% and -7% | response [10] -2.19% | inhibition [11] -1.88% and 0.96% and -11.2% | response [12] 1.2% and -3.77% and 0.74% | binding (% of control) [13] 98.2% and 102% and 97.7% | efflux inhibition (fraction of control) [14] -0.05 and 0.23 and -0.24 | inhibition [15] 9% and 4% and 7% | differentiation response [16] -34.1% and 3.28% and -18%

COc1ccccc1NC(=O)N1CCc2[nH]c3ccc(Cl)cc3c2C1
inactive: percent of DMSO control GFP [1] 101% | GFP response vs DMSO [2] 110% | percent response of DMSO control [3] 102% | GFP response vs DMSO [4] 121% | GFP response, % of DMSO [5] 94% | vesicle binding response [6] 135% | inhibition [7] -11.8% | superoxide response (% of plate) [8] 102% | aptamer binding inhibition [9] 2% | response [10] -11.2% | inhibition [11] -2.38% | response [12] 1.31% | binding (% of control) [13] 121% | efflux inhibition (fraction of control) [14] -0.42 | inhibition [15] -33% | differentiation response [16] 18.8%
62.4%: double positive events [6]

CC(CCc1ccccc1)NC(=O)/C=C/c1ccccc1 (stereo not drawn)
61.8%: double positive events [6]
inactive: percent of DMSO control GFP [1] 92.6% | GFP response vs DMSO [2] 132% | percent response of DMSO control [3] 107% | GFP response vs DMSO [4] 92.4% | GFP response, % of DMSO [5] 81.7% | vesicle binding response [6] 129% | inhibition [7] 1.61% | superoxide response (% of plate) [8] 91.7% | aptamer binding inhibition [9] 5% | response [10] -12.9% | inhibition [11] -0.16% | response [12] 1.44% | binding (% of control) [13] 103% | efflux inhibition (fraction of control) [14] -0.13 | inhibition [15] 12% | differentiation response [16] 0%

COc1ccc(Br)cc1C(=O)Nc1ccc(C(=O)O)cc1
inactive: percent of DMSO control GFP [1] 107% | GFP response vs DMSO [2] 105% | percent response of DMSO control [3] 88.4% | GFP response vs DMSO [4] 127% | GFP response, % of DMSO [5] 68.8% | vesicle binding response [6] 240% | inhibition [7] -0.45% | superoxide response (% of plate) [8] 97.6% | aptamer binding inhibition [9] 3% | response [10] -0.63% | inhibition [11] -7.7% | response [12] 1.41% | binding (% of control) [13] 96.3% | efflux inhibition (fraction of control) [14] -0.04 | inhibition [15] -4% | differentiation response [16] 5.13%
63.9%: double positive events [6]
